According to the supplement of paper PMC6555819:

Tested on: RARa homodimer (NR concentration 270 nM)
Assay: PBM binding z-score (relative to random genomic background probes); higher = stronger binding; sequences stand for … in GC…GCGATTGACAGCGTAGAATGAAGG
In short: (§1)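 Regression normalization was applied to scanned fluorescence from custom Agilent 4×180K protein-binding microarrays. Before scanning, arrays were incubated 1 h with ligand-free nuclear receptor dimers, and binding was detected with antibodies against each partner (one per run). Binding z-scores use the random background probes as reference.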

Sequence | PBM binding z-score
ATCGAAAGGTCGACAAGGTGAGTATACACCGTTT | 0.202
CAGCCTAGGTCAGGGGCAGTATAGGAGGAACGTT | 0.0151
CAAGACAGGTGAAAGGTAACTCAGTCTGGTACGC | 0.108
CAAACTAGGTCACAGAGGTCAAAATCCGTGCGTA | 2.93
TATACAGGGTCAAAGGCCAGGGTACGAATGTCGA | 1.67
TCTTGGAGATCAGCAGGTTAAGAAAGCTGGCCAA | 0.00806
TGAATGCGGTTATAAGATCAGGGAACGTTGCAAA | -0.0517
CCAGACAGGTGAAAGGTATCTCAGTCTGGTACGC | -0.422
CGTCAAAGTTCAACTAAGGCAACGTAAAGCACGC | 1.59
GCTGCTAGGTGAGGTTGGTCAGCTAACGGGTACG | -0.904
CAAACTAGGTCAAGAGGTCAAGGTCCGCTTCCCG | 2.29
ATATGTAGGTTAAGGGACATTCAGGTTGGTTCGC | 1.63
CCGACTGGGGCATAAGGTTACCGTAAGCCAGCCC | -0.61
CGAACTAGGTCAAGGACAGTGACTCTCCGCACGC | 0.541
ACTAGCAGGCCAAGTTTGGGTCAGTCAAACAAAG | -0.408
CCTACTGGGCCATTCCGAGGTCATTGATCATATG | 0.0189
CCAGACAGGTGAAAGCTAACTCAGTCTGGTACGC | -0.137
CGTCCAAGGTCAGAGGTCAGTGAAGAGATGACGG | 0.938

Tested on: RARb:RXRa (NR concentration 270 nM, RXRa partner concentration 90 nM)
Assay: as above
In short: as §1

Sequence | PBM binding z-score
TCTCGGAGGACACGACAGGTCAGAGCTCGACATC | 2.62
CCTCGGAGGACTGAAGGTCAGAGCTGTCCGCTTT | 2.38
TCGGACAGGTGAAGGTAACTCAGGTACGCAGTCG | 1.45
CCGTACGGGTCACTCCAGGTTATAGCATCGGAGT | 3.64
TCGAGTAGGTTAGGGGAATTCAGAATGGCGTCGA | 0.249
CGTTACGGGTCACGAGGTTATAGCACGACGAGCG | 4.56
GGAACGAGGACATTCGAGTTGATAGCATGGCGAT | 0.344
CGTCAAAGTTCTACTAAGGTAACGTAAAGCACGC | 0.603
TCATATAGGTAAAGGTGACAGTCGAACGATATGA | 1.9
CTCGAAAGGTCGTGCTCAGGAGAGTATACCAAAC | 3.87
GGAACGAGGGCATTCGAGTTTATAGCATGGCGAT | 1.9
GATACAGGGTCACGGCCAGAGTACGCGTATTGAT | 4.89
ATATGTAAGTTATCGGGTCATTCAGTTTGCGCAT | 2.05
TCACCAAGGTGAGCTGAGGTCGTTGATCCAACTC | 1.61
GCATATCGGTAATACAAGGTGAAAGTCCGATTGT | 0.541
ACAGACAGGTGATGAAGGTCACTCAGGCTATCAT | 3.03
ACAGACAGGTGCTGAAGGTAACTCAGGCTATCAT | -0.476
CCTTACGGGTCAAGGTTCTAGCACGGGTGGTACG | 4.05
ACTAGCAGGCAAAGTTTGGGTCACTCAAACAAAG | 1.07
GATACAGGGTCAGCTAGAGGCCAGGGTATGGAAA | 4.06

Sequence | PBM binding z-score
ACTAGCAGGCCAAGTTTGCGTCACTCAAACAAAG | 0.486
GTACCAAGGTGAATAGGTAGTTGATGAGTAGGCG | 1.1
ATCGAAAGGTCGACAAGGTGAGTATACACCGTTT | 4.02
CAGCCTAGGTCAGGGGCAGTATAGGAGGAACGTT | 3.5
CAAGACAGGTGAAAGGTAACTCAGTCTGGTACGC | 1.57
CAAACTAGGTCACAGAGGTCAAAATCCGTGCGTA | 5.11
TATACAGGGTCAAAGGCCAGGGTACGAATGTCGA | 4.48
TCTTGGAGATCAGCAGGTTAAGAAAGCTGGCCAA | 0.0526
TGAATGCGGTTATAAGATCAGGGAACGTTGCAAA | 0.025
CCAGACAGGTGAAAGGTATCTCAGTCTGGTACGC | 0.68
CGTCAAAGTTCAACTAAGGCAACGTAAAGCACGC | 5.21
GCTGCTAGGTGAGGTTGGTCAGCTAACGGGTACG | 0.502
CAAACTAGGTCAAGAGGTCAAGGTCCGCTTCCCG | 5.54
ATATGTAGGTTAAGGGACATTCAGGTTGGTTCGC | 1.57
CCGACTGGGGCATAAGGTTACCGTAAGCCAGCCC | 1.98
CGAACTAGGTCAAGGACAGTGACTCTCCGCACGC | 3.95
ACTAGCAGGCCAAGTTTGGGTCAGTCAAACAAAG | 1.21
CCTACTGGGCCATTCCGAGGTCATTGATCATATG | 2.63
CCAGACAGGTGAAAGCTAACTCAGTCTGGTACGC | 0.542
CGTCCAAGGTCAGAGGTCAGTGAAGAGATGACGG | 5.55
